A word on the inhibition: it is the change of the read-out against control, counted positive when it falls.

81 molecules from PubChem BioAssay AID434989 (The Scripps Research Institute Molecular Screening Center, 2010) can be followed below.

The campaign covered roughly 330,000 compounds. About 1,400 (0.42%) were called active.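 How the source made its calls: active means inhibition above its plate's threshold, mean inhibition of all tested compounds on the plate plus 3 SD (cut at about 37% in these data); inactive means the rest.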 The list comes from a sample in which actives are over-represented; it also holds similar structures and randomly drawn compounds.

The target of this assay is Orexin/Hypocretin receptor type 1 (Homo sapiens) (UniProt O43613). Kind of assay: blockers of orexin-A calcium signaling via HCRTR1 – fluorescence, CHO/OX1R cells, Fluo-8 calcium, primary screen (AID 434989).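 Further: 0% = orexin A challenge wells and 100% = SB-334867-A antagonist wells.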 The settings on record: Fluo-8 calcium fluorescence, at 5 µM, hits give high values.
Orexin/Hypocretin receptor type 1 (Homo sapiens), sequence (O43613 whole entry, looked up): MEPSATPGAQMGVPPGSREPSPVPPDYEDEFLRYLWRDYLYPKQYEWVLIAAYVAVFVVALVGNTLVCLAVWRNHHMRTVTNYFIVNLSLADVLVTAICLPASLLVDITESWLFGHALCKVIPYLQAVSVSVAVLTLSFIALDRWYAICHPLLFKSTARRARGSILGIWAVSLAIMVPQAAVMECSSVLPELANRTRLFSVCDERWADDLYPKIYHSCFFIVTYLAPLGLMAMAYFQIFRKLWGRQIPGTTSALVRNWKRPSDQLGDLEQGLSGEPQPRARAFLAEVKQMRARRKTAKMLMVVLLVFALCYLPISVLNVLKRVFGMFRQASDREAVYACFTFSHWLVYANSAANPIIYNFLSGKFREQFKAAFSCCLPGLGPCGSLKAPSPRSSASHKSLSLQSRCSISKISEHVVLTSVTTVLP
On to `CC[C@]12c3[nH]c4ccc(Cl)cc4c3CCN1C(=O)[C@@H](CC(=O)NCCCOC)C[C@@H]2C(=O)N1CCN(C(=O)c2ccco2)CC1`, for which the inhibition is -0.28% (inactive).

For the molecule `OCCN(Cc1ccccc1)Cc1ccc(Cl)cc1`, the inhibition is 9.29% (inactive).

With `CN(C)C(=O)CCc1ccc2c3c([nH]c2c1)[C@]1(C)[C@@H](C(=O)N2CCOCC2)C[C@H](CC(=O)NCCc2ccccn2)C(=O)N1CC3`, the inhibition was -9.61% (inactive).

`O=C(CN1C(=O)NC2(CCOc3ccccc32)C1=O)Nc1cccc([N+](=O)[O-])c1` (stereo unspecified): the inhibition was -4.96% (inactive).

For the molecule `O=C(Nc1cccc(Br)c1)c1ccc2snnc2c1`, the inhibition was -1.56% (inactive).

As for `O=C(Nc1cc(S(=O)(=O)N2CCOCC2)ccc1N1CCOCC1)c1c(F)cccc1Cl`, the inhibition was -20% (inactive).

Take `CCN(CC)c1ccc(/C=N/NC(=O)c2cnccn2)c(O)c1`: the inhibition is 48.7% (active).

Take `CC[C@@H](C)[C@@H]1CN([C@@H](C)CN2CCC[C@H]2CN2C(N)=NC[C@H]2C(C)C)C(=N)N1CCc1ccc(Cl)c(Cl)c1`: the inhibition is -14.1% (inactive).

Turning to `O=C(CC(O)(C(F)(F)F)C(F)(F)F)Nc1ccc(Cl)c(Cl)c1`, the inhibition was 62.6% (active).

As for `CCCCCCCCCCOC(=O)Cn1c(COc2ccc(C)cc2)[n+](C)c2ccccc21`, the inhibition was 51.1% (active).

As to `CCC(C(=O)Nc1ccc(C(C)C)cc1)c1ccccc1` (stereo unspecified), the inhibition was 62.9% (active).

With `COc1cccc(C(=O)OCC(=O)c2[nH]c(C)c(C(C)=O)c2C)c1`, the inhibition is 11% (inactive).

For `CN(Cc1ccccc1)C(=O)COC(=O)/C=C/c1ccc2c(c1)OCO2`, the inhibition is -11.9% (inactive).

`Cc1ccc(NC(=O)COc2ccc(-n3ccnc3)cc2)cc1Cl`: the inhibition is 49.1% (active).

As for `COc1ccc(C)cc1S(=O)(=O)N1CCN(S(=O)(=O)c2cc(C(=O)O)ccc2C)CC1`, the inhibition is -8.92% (inactive).

On to `O=C(NN=C1CCC(=NNC(=O)c2cccnc2)CC1)c1cccnc1`, for which the inhibition is -6.2% (inactive).

For the molecule `O=[N+]([O-])c1c(NCCO)cc(Sc2nc3ccccc3s2)c2nonc12`, the inhibition was 59.3% (active).

For the molecule `CC(=O)N1CCCc2cc(S(=O)(=O)N3CCCC(C(=O)N4CCN(c5cccc(Cl)c5)CC4)C3)ccc21` (stereo unspecified), the inhibition was 72.6% (active).

With `CN1C(=O)c2cccc3c(N)ccc(c23)C1=O`, the inhibition is 41.1% (active).

On to `Cc1onc(-c2c(F)cccc2Cl)c1C(=O)OCC(=O)N1C(C)CCCC1C` (stereo unspecified), for which the inhibition was -24.4% (inactive).

With `CC(=O)N(O)CCCCCNC(=O)CCC(=O)N(O)CCCCCNC(=O)CCC(=O)N(O)CCCCCNC(=O)CCC(=O)O`, the inhibition is -5.54% (inactive).

On to `CC(=O)NC(Cc1c[nH]c2ccccc12)C(=O)O` (stereo unspecified), for which the inhibition was -1.34% (inactive).

As for `CC1(C)C[C@H]2C3=CCC4[C@@]5(C)CC[C@H](O)[C@](C)(CO)C5CC[C@@]4(C)[C@]3(C)C[C@@H](O)[C@@]2(CO)[C@@H](O)[C@@H]1O` (stereo partly specified), the inhibition was -0.97% (inactive).

Consider `COc1ccc(CNC(=O)COC(=O)c2sccc2C)cc1OC`, for which the inhibition is -11.2% (inactive).

For `O=C1CSc2ccc(C(=O)NCc3ccccn3)cc2N1`, the inhibition was 7.19% (inactive).

On to `CCn1nnc2cc(C(=O)Nc3ccc(C(=O)OC(C)C)cc3)ccc21`, for which the inhibition was -14.8% (inactive).

As for `COc1ccc(CN2C(CC(=O)Nc3cccnc3)c3ccc(C(F)(F)F)cc3S2(=O)=O)cc1` (stereo unspecified), the inhibition is -16.2% (inactive).

Turning to `Cc1cccc(OCC(=O)OCC(=O)Nc2ccc(Cl)cn2)c1`, the inhibition was -10.8% (inactive).

Consider `Cn1nccc1C(=O)NC1CCCc2c1cnn2-c1ccccc1F` (stereo unspecified), for which the inhibition is 8.33% (inactive).

As to `Cc1cc(-c2csc(N)n2)c(C)n1Cc1ccccc1`, the inhibition is -19.7% (inactive).

For the molecule `N#C/C(=C1\CCCN1)c1nc(-c2ccccc2)cs1`, the inhibition was 52.9% (active).

Turning to `CC(=O)N/C(=C/c1ccc(Cl)cc1)C(=O)NCCc1c[nH]c2ccccc12`, the inhibition is -8.41% (inactive).

Consider `CCOC(=O)C1CCCN(C(=O)CSc2nnc3nc(C)cc(C)n23)C1` (stereo unspecified), for which the inhibition was -14.2% (inactive).

Take `COc1cc(OC)cc(C(=O)NC(C(=O)N2CCC2)C(C)C)c1` (stereo unspecified): the inhibition is -9.6% (inactive).

`c1ccc(-c2cc3c(NCC4COc5ccccc5O4)ncnc3s2)cc1` (stereo unspecified): the inhibition is -20% (inactive).

In the case of `Cc1ccc(S(=O)(=O)N2[C@@H](c3cccc(Cl)c3)C(C(=O)O)=CC[C@H]2c2ccc(Cl)c(Cl)c2)cc1`, the inhibition was 42% (inactive).

As for `COc1ccc(NS(=O)(=O)c2ccc(C(=O)Nc3c(C)n(C)n(-c4ccccc4)c3=O)cc2)cc1`, the inhibition is 1.25% (inactive).

On to `COc1ccc(S(=O)(=O)N(C)C[C@H]2Oc3ccc(NS(=O)(=O)c4cccs4)cc3CC(=O)N([C@H](C)CO)C[C@H]2C)cc1`, for which the inhibition is -17.2% (inactive).

Consider `O=C(C[C@H]1C[C@H](C(=O)N2CCOCC2)[C@@]2(CCC3CCCC3)c3[nH]c4ccc(Cl)cc4c3CCN2C1=O)NCc1ccco1`, for which the inhibition is 21.8% (inactive).

For the molecule `C=CC[C@@H](CC(=O)NCCO)C(=O)N[C@H](C)COC(=O)[C@@H](CC=C)CC(=O)OC(C)(C)C`, the inhibition was 1.19% (inactive).

Take `CCOC(=O)N1CCN(C(=O)CSc2nc(=O)n3cccc(C)c3n2)CC1`: the inhibition is -4.53% (inactive).

Regarding `CN(C(=O)c1cccc(NC(=O)Cc2cccc([N+](=O)[O-])c2)c1)C1CCCCC1`, the inhibition was -12.3% (inactive).

With `COc1ccc(CNC(=O)COC(=O)C(CCSC)N2C(=O)c3ccccc3C2=O)cc1` (stereo unspecified), the inhibition was -29.7% (inactive).

Turning to `CCOC(=O)COn1c(=O)c(-c2ccc(OCC)cc2)[n+]([O-])c2ccccc21`, the inhibition is -31.8% (inactive).

With `CC(C)(C)NS(=O)(=O)NC(=O)C1=C(N2CCCC2)COC1=O`, the inhibition is -2.12% (inactive).

Consider `CC(=O)C[C@H](O)CC(=O)[C@@H]1OC(=O)[C@@H](C)C/C=C\Cc2ccccc21`, for which the inhibition was -24.4% (inactive).

Consider `O=C(COC(=O)CN1C(=O)C2CCCCC2C1=O)Nc1ccc(F)c(F)c1F` (stereo unspecified), for which the inhibition is -8.95% (inactive).

Regarding `CCN(CC)S(=O)(=O)c1ccc(N(C)Cc2ccc(C(F)(F)F)cc2)nc1`, the inhibition was 29.3% (inactive).

Consider `CCC1CCCCN1C(=S)NC(=O)c1ccco1` (stereo unspecified), for which the inhibition was 5.19% (inactive).

As to `Cc1ccc(S(=O)(=O)N(C)c2ccc(OCC(=O)OCc3ccc(C#N)cc3)cc2)cc1`, the inhibition is 0.88% (inactive).

For the molecule `CCNC(=S)N1CCN(S(=O)(=O)c2ccc(Cl)s2)CC1`, the inhibition is -8.33% (inactive).

In the case of `Cc1ccc(C)c(N2CCN(C(=O)CCc3nc(-c4cccc(C(F)(F)F)c4)no3)CC2)c1`, the inhibition was -15.5% (inactive).

`C#CCOCCOCCOCCNc1nc(N2CCN(C(=O)[C@H](CCC(=O)O)n3cc(CN)nn3)CC2)nc(N2CCN(C(=O)[C@H](CCC(=O)O)n3cc(CN)nn3)CC2)n1`: the inhibition is -6.85% (inactive).

For `Cc1noc(C)c1NC(=O)Nc1ccc2c(c1)C(=O)N([C@H](C)CO)C[C@H](C)[C@@H](CN(C)C(=O)Nc1ccccc1)O2`, the inhibition is -4.54% (inactive).

For `CCOC(=O)C1=C(C)N(C[C@@H]2CC[C@@H](Cc3ccc(-c4ccccc4)cc3)O2)C(=O)NC1c1ccc([N+](=O)[O-])cc1` (stereo partly specified), the inhibition was -13% (inactive).

With `Cc1ccccc1OCC(=O)Nc1ccc2c(c1)ncn2C`, the inhibition is -11.8% (inactive).

`CCN(CC(=O)Nc1ccccc1OC)C(=O)Cn1cnc2ccccc2c1=O`: the inhibition was -15.9% (inactive).

For the molecule `COc1ccc(-c2nc3cc(C)ccn3c2NC2CCCCC2)cc1SC1CCCCC1`, the inhibition was 25.4% (inactive).

For the molecule `Oc1ccc2ccccc2c1N=Nc1nccs1`, the inhibition was 61% (active).

Turning to `O=C(NC(Cc1c[nH]c2ccccc12)C(=O)N/N=C/c1ccc(Br)cc1)c1cccs1` (stereo unspecified), the inhibition was 52.5% (active).

`CCC(=O)N1CCN(c2ccccc2NC(=O)COc2cccc(C)c2C)CC1`: the inhibition is -25.6% (inactive).

Consider `O=C(CN1C(=O)NC2(CCCCCC2)C1=O)NCc1ccc(F)cc1`, for which the inhibition is -10.3% (inactive).

As to `Cc1noc(C)c1NC(=O)Nc1cccc2c1O[C@H](CN(C)C(=O)Nc1ccccc1)[C@@H](C)CN([C@H](C)CO)C2=O`, the inhibition is 1.33% (inactive).

Take `Cc1ccc(C)c(S(=O)(=O)N2CCN(c3ncnc4sccc34)CC2)c1`: the inhibition is 51.7% (active).

Consider `Cc1ccc(O)c(NC(=S)NC(=O)COc2ccc(Br)cc2)c1`, for which the inhibition was 78.4% (active).

For `COc1cccc(C(=O)NNC(=O)c2cccc(F)c2)c1`, the inhibition is -14.5% (inactive).

For the molecule `Cc1ccc(N2C(=O)N3[C@@H]4c5ccccc5OC[C@@H]4[C@@H](c4ccccc4)[C@@]3(C)C2=O)cc1`, the inhibition is -30.9% (inactive).

As for `O=C(C[C@H]1C/C=C\C[C@@H](NC(=O)OCC2c3ccccc3-c3ccccc32)C(=O)O[C@@H](c2ccccc2)CNC1=O)N[C@H](CO)Cc1ccccc1`, the inhibition is -18.2% (inactive).

On to `Cc1ccc(C(=O)NCCNC(=O)c2cnccn2)cc1`, for which the inhibition was -1.97% (inactive).

With `CN(C)CCNC(=O)c1[nH]nc2c1CCc1ccccc1-2`, the inhibition was -12% (inactive).

On to `COc1ccccc1CNC(=O)c1ccc(Cl)c(S(=O)(=O)N2CCCC2)c1`, for which the inhibition was -20% (inactive).

As for `O=C(Nc1ccc(NC(=O)c2ccco2)c(Cl)c1)c1cccc([N+](=O)[O-])c1`, the inhibition is -19.9% (inactive).

With `CCOC(=O)CC1C(=O)NCCN1c1nc2c(C)cccn2c(=O)c1/C=C1\SC(=S)N(C(C)CC)C1=O` (stereo unspecified), the inhibition was 78.6% (active).

With `Cc1ccc(NC(=O)COC(=O)C2CC2)cc1S(=O)(=O)N1CCOCC1`, the inhibition is 0.29% (inactive).

In the case of `O=C(CSc1nnc(-c2ccncc2)o1)Nc1cccc(Cl)c1`, the inhibition was -0.1% (inactive).

Turning to `COc1ccc2[nH]c3c(c2c1)CCN1C(=O)C(CC(=O)NCc2cccc(C(F)(F)F)c2)C[C@H](C(=O)N2CCOCC2)[C@@]31C` (stereo partly specified), the inhibition was -21.4% (inactive).

On to `O=c1c2ccccc2nc2n1C(CSc1ccc(F)cc1)CN2` (stereo unspecified), for which the inhibition was -5.98% (inactive).

`O=C(O)c1ccccc1CSc1nc2ccccc2s1`: the inhibition is -10.9% (inactive).

With `COc1ccccc1/C=N/Nc1nc(C)c(C(C)=O)s1`, the inhibition was -4.69% (inactive).

Take `O=C(COC(=O)c1ccccn1)NNC(=O)c1ccc(Br)cc1`: the inhibition is -3.43% (inactive).

Turning to `CC1O[C@H](OC2C(COC3OC(CO)C(O)[C@H](O)C3O)OC(OC3CC[C@]4(C)C(CC[C@@]5(C)[C@@H]4C=C[C@]46OC[C@@]7(CCC(C)(C)C[C@H]74)C(O)C[C@@]56C)C3(C)C)C(O)C2O)C(O)C(O)C1O` (stereo partly specified), the inhibition was -2.45% (inactive).
